# Measurements published in PubChem BioAssay.
# Calls of active or inactive are those of the source.
# Key:
# [1] = system: XIP peptide (Xip251-270) binding; assay: XIP fragment 251-270 binding compounds – biochemical, small-molecule microarray, fluorescence 635/667 nm, 0.1 µg/mL protein, primary screen (AID 1182); details: fluorescent protein binding, 635 nm, higher = more signal, called active from +8 up or from −8 down
# XIP peptide (Xip251-270) = assay: compounds binding XIP fragment 251-270 – biochemical, small-molecule microarray, fluorescence 635/667 nm, 0.5 µg/mL protein, primary screen (AID 1183); details: fluorescence 635 nm, higher = more signal
# [2] = blood-stage malaria parasite viability loss – strain 3D7, DAPI fluorescence, 100 nL, primary screen (AID 1184);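 further: parasites grown inside human red blood cells in medium with human serum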; details: P. falciparum 3D7 growth, 3 d, higher = more signal
# [3] = biological target: Homeobox protein Hox-A13 (Mus musculus) (UniProt Q62424); assay: disruptors of Hoxa13 oligonucleotide interaction – biochemical, fluorescence polarization, labeled oligonucleotide, primary screen (AID 1185); details: Hoxa13:DNA binding, 15 min, higher = more signal, called active from +8 up or from −8 down
# Homeobox protein Hox-A13 (Mus musculus), sequence (Q62424 whole entry, looked up): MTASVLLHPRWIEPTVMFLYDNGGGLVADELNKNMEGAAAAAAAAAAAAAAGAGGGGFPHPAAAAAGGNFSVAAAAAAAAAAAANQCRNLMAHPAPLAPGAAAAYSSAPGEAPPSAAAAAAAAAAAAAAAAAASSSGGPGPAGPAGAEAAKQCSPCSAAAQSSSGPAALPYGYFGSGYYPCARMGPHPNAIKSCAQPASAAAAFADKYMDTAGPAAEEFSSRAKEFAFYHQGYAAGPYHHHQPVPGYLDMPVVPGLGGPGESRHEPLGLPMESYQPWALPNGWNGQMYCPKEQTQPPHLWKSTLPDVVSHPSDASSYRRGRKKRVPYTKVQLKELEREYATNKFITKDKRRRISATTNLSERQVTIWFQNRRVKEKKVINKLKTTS
SMILES,composite z-score [1],composite z-score (XIP peptide (Xip251-270)),z-score [2],z-score [3]
CON=Cc1ccc(C(=O)N2[C@H](c3ccc(C)cc3)[C@@H](C)CC[C@H]2C(=O)OC)cc1,-0.288 (inactive),0.488,-0.141,-3.49 (inactive)
O=C(C=Cc1ccc2c(c1)OCO2)c1ccc(F)cc1,-0.158 (inactive),0.629,-0.533,0.526 (inactive)
Cc1ccc(S(=O)(=O)n2c3ccccc3c3nnc(C(=O)c4ccccc4)nc32)cc1,0.912 (inactive),0.249,0.892,-3.73 (inactive)
CCN1C(=O)[C@H]2[C@H]3[C@H](O)[C@H](O)CC(=NO[C@@H](C)c4cn([C@H](CO)Cc5ccccc5)nn4)[C@@H]3CC[C@H]2C1=O,1.13 (inactive),0.814,0.032,-2.02 (inactive)
CON=C1[C@H]2CCn3c(=O)n(-c4ccccc4)c(=O)n3[C@H]2[C@H](O)[C@@H]2O[C@H]12,-0.0682 (inactive),0.491,-0.573,-0.465 (inactive)
O=C1[C@H]2[C@H]3[C@H](O)[C@H](O)CC(=NOC[C@@H](O)COCc4ccco4)[C@H]3CC[C@H]2C(=O)N1c1ccc(F)cc1F,-0.774 (inactive),0.415,-0.644,0.794 (inactive)
COc1cccc([C@H]2Oc3ccc(OC)cc3C(=NO[C@H](C)c3cn([C@H](CO)Cc4ccccc4)nn3)[C@@H]2O)c1,-0.0592 (inactive),0.733,0.24,-6.29 (inactive)
CON=C[C@@H](C)[C@H](OCc1ccccc1)C(C)C,-0.372 (inactive),-0.647,-1.11,3.84 (inactive)
CC(CCN1CCCc2nc(C)c(C)cc21)=NOC(C)CN1CCCCc2nc(C)c(C)cc21 (configuration not stated),-0.053 (inactive),0.725,-0.153,-6.78 (inactive)
O=C(NN=C1C[C@@H](O)[C@@H](O)[C@@H]2[C@@H]3C(=O)N(C4CCCCC4)C(=O)[C@@H]3CC[C@@H]12)OCc1ccccc1,0.152 (inactive),-0.0414,-0.321,-3.09 (inactive)
CCCNC(=O)OC[C@H]1O[C@H](CCON=Cc2ccc(C(=O)N3[C@H](c4ccc(C)cc4)[C@@H](C)CC[C@H]3C(=O)OC)cc2)C=C[C@@H]1Oc1ccc(OC)cc1,0.236 (inactive),0.257,-2.3,-2.32 (inactive)
C#CCCCON=C1C[C@@H](O)[C@@H](O)[C@@H]2[C@@H]3C(=O)N(c4cccc(Oc5ccccc5)c4)C(=O)[C@@H]3CC[C@H]12,0.332 (inactive),0.507,0.63,0.303 (inactive)
CON=C[C@@H](NS(=O)(=O)c1ccc(C)cc1)[C@H](C)C=CCC(=O)OC,0.212 (inactive),0.332,1.25,1.12 (inactive)
